In PMC9911399, “Two distinct binding modes provide the RNA-binding protein RbFox with extraordinary sequence specificity”:
Substitutions are numbered along the chain they refer to; changes in the protein carry UniProt numbers. The full ranking holds about 16,000 sequences; the median of “ka relative to ugcaugu” is about 0.0091, and the highest 2% start at about 0.032. What follows is part of a selection rich in the highest values, with near analogues and random picks from the rest.

T1: RBFOX1 RRM (Homo sapiens, UniProt Q9NWB1 109-208)
T1 sequence: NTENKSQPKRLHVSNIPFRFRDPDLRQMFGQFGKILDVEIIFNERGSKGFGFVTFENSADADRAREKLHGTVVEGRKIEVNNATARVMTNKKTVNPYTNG

B1: GACCAGC (DNA:RNA)
RNA: GGGAGACCGGAAUUCAGAUUGUCCGACCAGCUUAAAUCCCGUCGUAGCCACCA
DNA 1: CAATCTGAATTCCGGTCTCCC
DNA 2: TGGTGGCTACGACGGGATT
B2: GGGGUCA (DNA:RNA)
RNA: B1 RNA with A26G, C27G, C28G, A29U, G30C, C31A
DNA 1: CAATCTGAATTCCGGTCTCCC
DNA 2: TGGTGGCTACGACGGGATT
B3: AGGUCAC (DNA:RNA)
RNA: B1 RNA with G25A, A26G, C27G, C28U, A29C, G30A
DNA 1: CAATCTGAATTCCGGTCTCCC
DNA 2: TGGTGGCTACGACGGGATT
B4: CCUAGCG (DNA:RNA)
RNA: GGGAGACCGGAAUUCAGAUUGUCCCCUAGCGUUAAAUCCCGUCGUAGCCACCA
DNA 1: CAATCTGAATTCCGGTCTCCC
DNA 2: TGGTGGCTACGACGGGATT
B5: GAAUCAG (DNA:RNA)
RNA: B1 RNA with C27A, C28U, A29C, G30A, C31G
DNA 1: CAATCTGAATTCCGGTCTCCC
DNA 2: TGGTGGCTACGACGGGATT
B6: UUGAAGG (DNA:RNA)
RNA: B4 RNA with C25U, C26U, U27G, G29A, C30G
DNA 1: CAATCTGAATTCCGGTCTCCC
DNA 2: TGGTGGCTACGACGGGATT
B7: CUUACUA (DNA:RNA)
RNA: B4 RNA with C26U, G29C, C30U, G31A
DNA 1: CAATCTGAATTCCGGTCTCCC
DNA 2: TGGTGGCTACGACGGGATT
B8: UCUCGCU (DNA:RNA)
RNA: B4 RNA with C25U, A28C, G31U
DNA 1: CAATCTGAATTCCGGTCTCCC
DNA 2: TGGTGGCTACGACGGGATT
B9: GCGGAUU (DNA:RNA)
RNA: B1 RNA with A26C, C27G, C28G, G30U, C31U
DNA 1: CAATCTGAATTCCGGTCTCCC
DNA 2: TGGTGGCTACGACGGGATT
B10: CGGGGAU (DNA:RNA)
RNA: B4 RNA with C26G, U27G, A28G, C30A, G31U
DNA 1: CAATCTGAATTCCGGTCTCCC
DNA 2: TGGTGGCTACGACGGGATT
B11: GCGGUUG (DNA:RNA)
RNA: B4 RNA with C25G, U27G, A28G, G29U, C30U
DNA 1: CAATCTGAATTCCGGTCTCCC
DNA 2: TGGTGGCTACGACGGGATT
B12: GCGGUUC (DNA:RNA)
RNA: B1 RNA with A26C, C27G, C28G, A29U, G30U
DNA 1: CAATCTGAATTCCGGTCTCCC
DNA 2: TGGTGGCTACGACGGGATT
B13: GGGAAUU (DNA:RNA)
RNA: B1 RNA with A26G, C27G, C28A, G30U, C31U
DNA 1: CAATCTGAATTCCGGTCTCCC
DNA 2: TGGTGGCTACGACGGGATT
B14: GCGGGAU (DNA:RNA)
RNA: B4 RNA with C25G, U27G, A28G, C30A, G31U
DNA 1: CAATCTGAATTCCGGTCTCCC
DNA 2: TGGTGGCTACGACGGGATT
B15: GGGAGAU (DNA:RNA)
RNA: B4 RNA with C25G, C26G, U27G, C30A, G31U
DNA 1: CAATCTGAATTCCGGTCTCCC
DNA 2: TGGTGGCTACGACGGGATT
B16: GCGGCGG (DNA:RNA)
RNA: B4 RNA with C25G, U27G, A28G, G29C, C30G
DNA 1: CAATCTGAATTCCGGTCTCCC
DNA 2: TGGTGGCTACGACGGGATT
B17: GGGGGAU (DNA:RNA)
RNA: B4 RNA with C25G, C26G, U27G, A28G, C30A, G31U
DNA 1: CAATCTGAATTCCGGTCTCCC
DNA 2: TGGTGGCTACGACGGGATT
B18: GGGGAUU (DNA:RNA)
RNA: B1 RNA with A26G, C27G, C28G, G30U, C31U
DNA 1: CAATCTGAATTCCGGTCTCCC
DNA 2: TGGTGGCTACGACGGGATT
B19: CGCGGAU (DNA:RNA)
RNA: B4 RNA with C26G, U27C, A28G, C30A, G31U
DNA 1: CAATCTGAATTCCGGTCTCCC
DNA 2: TGGTGGCTACGACGGGATT
B20: GGAGAUU (DNA:RNA)
RNA: B1 RNA with A26G, C27A, C28G, G30U, C31U
DNA 1: CAATCTGAATTCCGGTCTCCC
DNA 2: TGGTGGCTACGACGGGATT
B21: AUUGUUU (DNA:RNA)
RNA: B4 RNA with C25A, C26U, A28G, G29U, C30U, G31U
DNA 1: CAATCTGAATTCCGGTCTCCC
DNA 2: TGGTGGCTACGACGGGATT
B22: GUUCAGC (DNA:RNA)
RNA: B1 RNA with A26U, C27U
DNA 1: CAATCTGAATTCCGGTCTCCC
DNA 2: TGGTGGCTACGACGGGATT
B23: AAUAUGG (DNA:RNA)
RNA: B4 RNA with C25A, C26A, G29U, C30G
DNA 1: CAATCTGAATTCCGGTCTCCC
DNA 2: TGGTGGCTACGACGGGATT
B24: CGCGAUU (DNA:RNA)
RNA: B1 RNA with G25C, A26G, C28G, G30U, C31U
DNA 1: CAATCTGAATTCCGGTCTCCC
DNA 2: TGGTGGCTACGACGGGATT
B25: UAUGUGA (DNA:RNA)
RNA: B1 RNA with G25U, C27U, C28G, A29U, C31A
DNA 1: CAATCTGAATTCCGGTCTCCC
DNA 2: TGGTGGCTACGACGGGATT
B26: GUAUUGA (DNA:RNA)
RNA: B1 RNA with A26U, C27A, C28U, A29U, C31A
DNA 1: CAATCTGAATTCCGGTCTCCC
DNA 2: TGGTGGCTACGACGGGATT
B27: ACGGAUU (DNA:RNA)
RNA: B4 RNA with C25A, U27G, A28G, G29A, C30U, G31U
DNA 1: CAATCTGAATTCCGGTCTCCC
DNA 2: TGGTGGCTACGACGGGATT
B28: GGGAUUU (DNA:RNA)
RNA: B4 RNA with C25G, C26G, U27G, G29U, C30U, G31U
DNA 1: CAATCTGAATTCCGGTCTCCC
DNA 2: TGGTGGCTACGACGGGATT
B29: CGGGAUU (DNA:RNA)
RNA: B4 RNA with C26G, U27G, A28G, G29A, C30U, G31U
DNA 1: CAATCTGAATTCCGGTCTCCC
DNA 2: TGGTGGCTACGACGGGATT
B30: GGGAAAU (DNA:RNA)
RNA: B1 RNA with A26G, C27G, C28A, G30A, C31U
DNA 1: CAATCTGAATTCCGGTCTCCC
DNA 2: TGGTGGCTACGACGGGATT
B31: CGGGCGU (DNA:RNA)
RNA: B4 RNA with C26G, U27G, A28G, G29C, C30G, G31U
DNA 1: CAATCTGAATTCCGGTCTCCC
DNA 2: TGGTGGCTACGACGGGATT
B32: GGGGCGU (DNA:RNA)
RNA: B1 RNA with A26G, C27G, C28G, A29C, C31U
DNA 1: CAATCTGAATTCCGGTCTCCC
DNA 2: TGGTGGCTACGACGGGATT
B33: GGGGAAU (DNA:RNA)
RNA: B1 RNA with A26G, C27G, C28G, G30A, C31U
DNA 1: CAATCTGAATTCCGGTCTCCC
DNA 2: TGGTGGCTACGACGGGATT
B34: GUUAAAU (DNA:RNA)
RNA: B4 RNA with C25G, C26U, G29A, C30A, G31U
DNA 1: CAATCTGAATTCCGGTCTCCC
DNA 2: TGGTGGCTACGACGGGATT
B35: GGGCGUU (DNA:RNA)
RNA: B1 RNA with A26G, C27G, A29G, G30U, C31U
DNA 1: CAATCTGAATTCCGGTCTCCC
DNA 2: TGGTGGCTACGACGGGATT
B36: GGAUUUU (DNA:RNA)
RNA: B1 RNA with A26G, C27A, C28U, A29U, G30U, C31U
DNA 1: CAATCTGAATTCCGGTCTCCC
DNA 2: TGGTGGCTACGACGGGATT

biological target: T1, RBFOX1 RRM; assay: EMSA; HiTS-Eq, 1 nM pool, 10 min; buffer printed only for the single-RNA assays: 10 mM Tris pH 7.5, 150 mM NaCl, 3.4 mM EDTA, 0.001% NP-40, 30 C; conditions: tags: His6 N-terminal (pET28a); label: 5' 32P
Procedure, shortened: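 Relative association constants, normalised to the cognate motif, were derived by comparing read counts of each RNA species with those of the control reaction. The RNA sequenced was the free fraction, separated by 8% native PAGE after a 10 min equilibration in 50 µL of 1 nM 5′-radiolabelled RNA (7 randomized nucleotides) with increasing concentrations of purified wild-type or mutant RbFox RRM.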

Binder	binding signal
B1	0.00826 KA relative to UGCAUGU
B2	0.0251 KA relative to UGCAUGU
B3	0.0109 KA relative to UGCAUGU
B4	0.00608 KA relative to UGCAUGU
B5	0.00941 KA relative to UGCAUGU
B6	0.0111 KA relative to UGCAUGU
B7	0.00319 KA relative to UGCAUGU
B8	0.0104 KA relative to UGCAUGU
B9	0.0163 KA relative to UGCAUGU
B10	0.0184 KA relative to UGCAUGU
B11	0.0329 KA relative to UGCAUGU
B12	0.0202 KA relative to UGCAUGU
B13	0.0335 KA relative to UGCAUGU
B14	0.0486 KA relative to UGCAUGU
B15	0.0316 KA relative to UGCAUGU
B16	0.0288 KA relative to UGCAUGU
B17	0.0252 KA relative to UGCAUGU
B18	0.038 KA relative to UGCAUGU

Binder	binding signal
B19	0.0187 KA relative to UGCAUGU
B20	0.0219 KA relative to UGCAUGU
B21	0.0146 KA relative to UGCAUGU
B22	0.0147 KA relative to UGCAUGU
B23	0.00711 KA relative to UGCAUGU
B24	0.0158 KA relative to UGCAUGU
B25	0.0133 KA relative to UGCAUGU
B26	0.0118 KA relative to UGCAUGU
B27	0.00809 KA relative to UGCAUGU
B28	0.0372 KA relative to UGCAUGU
B29	0.03 KA relative to UGCAUGU
B30	0.0288 KA relative to UGCAUGU
B31	0.029 KA relative to UGCAUGU
B32	0.0374 KA relative to UGCAUGU
B33	0.0354 KA relative to UGCAUGU
B34	0.00766 KA relative to UGCAUGU
B35	0.0253 KA relative to UGCAUGU
B36	0.0184 KA relative to UGCAUGU
